# Measured values published in PMC7862700, “An all-to-all approach to the identification of sequence-specific readers for epigenetic DNA modifications on cytosine”.
# Assays:
# Test in all cases: DAPPL (digital affinity profiling via proximity ligation, sequencing); 10 mM Tris-HCl pH 7.5, 50 mM NaCl, 1 mM DTT, 4% glycerol, room temperature, 30 min; GST-TFs on glutathione beads, 16-mer random dsDNA library, 0.1% formaldehyde crosslink after washing; high values mean tight binding
# FLI1 = target: T1, FLI1 (Homo sapiens, UniProt Q01543 1-452); conditions: protein: recombinant; tags: N-terminal GST; dsDNA, one strand shown
# T1 sequence: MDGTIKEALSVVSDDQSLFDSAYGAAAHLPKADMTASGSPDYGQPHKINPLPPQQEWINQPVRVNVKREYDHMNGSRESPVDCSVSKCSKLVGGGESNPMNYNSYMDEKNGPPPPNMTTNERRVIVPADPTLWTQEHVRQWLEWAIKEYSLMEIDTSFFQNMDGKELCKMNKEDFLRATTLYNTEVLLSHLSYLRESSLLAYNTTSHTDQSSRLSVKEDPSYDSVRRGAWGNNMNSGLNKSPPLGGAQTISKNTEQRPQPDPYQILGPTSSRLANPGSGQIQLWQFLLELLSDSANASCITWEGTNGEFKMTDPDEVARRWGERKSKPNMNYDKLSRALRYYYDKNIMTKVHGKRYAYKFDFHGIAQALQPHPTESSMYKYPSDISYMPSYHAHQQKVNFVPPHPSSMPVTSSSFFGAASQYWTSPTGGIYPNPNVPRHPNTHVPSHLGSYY
# Summary of the method: (§1)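 Human transcription factors carrying a GST fusion were produced in yeast, bound to glutathione beads, tagged with DNA barcodes and pooled together with a tag-only sample. Each pool was held with 200 nmole of a random double-stranded 16-mer DNA library in Tris/NaCl/DTT/glycerol buffer for 30 min at room temperature, then washed, crosslinked in 0.1% formaldehyde, proximity-ligated with BsaI/T4 ligase (1 h, 37 °C), PCR-amplified and sequenced on an Illumina NextSeq500. Binding signal is the read frequency of each hexamer for a given factor divided by its frequency in the tag-only sample.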
# ELK1 = target: T2, ELK1 (Homo sapiens, UniProt P19419 1-428); conditions: protein: recombinant; tags: N-terminal GST; dsDNA, one strand shown
# T2 sequence: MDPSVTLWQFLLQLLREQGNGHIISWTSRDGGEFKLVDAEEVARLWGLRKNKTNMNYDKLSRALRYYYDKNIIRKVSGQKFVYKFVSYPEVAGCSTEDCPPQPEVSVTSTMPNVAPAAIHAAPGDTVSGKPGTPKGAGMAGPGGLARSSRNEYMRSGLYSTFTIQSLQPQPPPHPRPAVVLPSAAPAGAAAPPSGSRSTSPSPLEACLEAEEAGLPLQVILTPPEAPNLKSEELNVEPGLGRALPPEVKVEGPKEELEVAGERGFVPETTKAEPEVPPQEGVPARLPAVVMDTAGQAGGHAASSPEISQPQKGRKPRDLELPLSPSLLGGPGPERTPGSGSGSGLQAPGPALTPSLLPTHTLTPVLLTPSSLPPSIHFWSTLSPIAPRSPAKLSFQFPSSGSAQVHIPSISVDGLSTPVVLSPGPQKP
# Summary of the method: as §1
# GABPA = target: T3, GABPA (Homo sapiens, UniProt Q06546 1-454); conditions: protein: recombinant; tags: N-terminal GST; dsDNA, one strand shown
# T3 sequence: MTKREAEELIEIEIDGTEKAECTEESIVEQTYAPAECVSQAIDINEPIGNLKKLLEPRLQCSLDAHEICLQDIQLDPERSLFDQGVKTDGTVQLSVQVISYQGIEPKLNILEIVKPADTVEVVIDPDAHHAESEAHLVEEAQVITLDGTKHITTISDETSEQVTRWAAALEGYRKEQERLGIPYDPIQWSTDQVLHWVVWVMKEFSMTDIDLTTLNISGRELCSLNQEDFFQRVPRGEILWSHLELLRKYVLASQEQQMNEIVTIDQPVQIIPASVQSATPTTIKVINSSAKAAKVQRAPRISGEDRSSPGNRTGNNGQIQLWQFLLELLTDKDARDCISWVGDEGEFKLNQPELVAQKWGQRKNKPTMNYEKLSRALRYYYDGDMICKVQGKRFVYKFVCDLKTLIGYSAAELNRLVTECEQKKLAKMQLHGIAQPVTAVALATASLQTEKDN
# Summary of the method: as §1
# ERG = target: T4, ERG (Homo sapiens, UniProt P11308 1-479); conditions: protein: recombinant; tags: N-terminal GST; dsDNA, one strand shown
# T4 sequence: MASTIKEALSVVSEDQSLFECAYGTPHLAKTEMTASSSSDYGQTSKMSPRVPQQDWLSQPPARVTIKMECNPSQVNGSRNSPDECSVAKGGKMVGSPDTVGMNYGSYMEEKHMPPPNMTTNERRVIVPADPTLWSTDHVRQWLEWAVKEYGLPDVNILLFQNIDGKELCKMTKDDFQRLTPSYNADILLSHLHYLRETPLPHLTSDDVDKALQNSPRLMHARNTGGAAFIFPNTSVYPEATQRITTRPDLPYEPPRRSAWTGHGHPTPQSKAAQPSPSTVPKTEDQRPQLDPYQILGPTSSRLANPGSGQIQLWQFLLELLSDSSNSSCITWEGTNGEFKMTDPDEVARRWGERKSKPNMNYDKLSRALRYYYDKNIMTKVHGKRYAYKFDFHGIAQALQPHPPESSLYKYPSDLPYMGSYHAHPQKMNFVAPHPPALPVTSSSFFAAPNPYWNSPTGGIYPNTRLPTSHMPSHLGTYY
# Summary of the method: as §1
# ELF1 = ELF1 (Homo sapiens, UniProt P32519 1-619); conditions: protein: recombinant; tags: N-terminal GST; dsDNA, one strand shown
# ELF1, sequence (P32519 whole entry): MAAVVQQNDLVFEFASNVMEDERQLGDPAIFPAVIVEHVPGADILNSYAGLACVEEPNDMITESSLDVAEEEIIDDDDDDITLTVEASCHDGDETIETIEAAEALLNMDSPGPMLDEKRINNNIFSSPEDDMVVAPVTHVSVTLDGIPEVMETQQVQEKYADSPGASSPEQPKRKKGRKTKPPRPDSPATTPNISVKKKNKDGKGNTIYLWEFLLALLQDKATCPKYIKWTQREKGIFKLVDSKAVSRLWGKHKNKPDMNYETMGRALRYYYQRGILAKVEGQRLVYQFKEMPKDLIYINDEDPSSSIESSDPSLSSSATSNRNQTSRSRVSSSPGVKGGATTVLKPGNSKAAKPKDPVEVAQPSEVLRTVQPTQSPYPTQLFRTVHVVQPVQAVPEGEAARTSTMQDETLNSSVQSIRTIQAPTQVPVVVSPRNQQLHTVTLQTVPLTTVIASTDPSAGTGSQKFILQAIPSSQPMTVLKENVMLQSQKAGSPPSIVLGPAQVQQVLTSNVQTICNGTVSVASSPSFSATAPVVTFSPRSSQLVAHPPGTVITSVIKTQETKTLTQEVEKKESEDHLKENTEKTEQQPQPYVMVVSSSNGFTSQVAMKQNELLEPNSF
# Summary of the method: as §1
# EHF = target: T5, EHF (Homo sapiens, UniProt Q9NZC4 1-300); conditions: protein: recombinant; tags: N-terminal GST; dsDNA, one strand shown
# T5 sequence: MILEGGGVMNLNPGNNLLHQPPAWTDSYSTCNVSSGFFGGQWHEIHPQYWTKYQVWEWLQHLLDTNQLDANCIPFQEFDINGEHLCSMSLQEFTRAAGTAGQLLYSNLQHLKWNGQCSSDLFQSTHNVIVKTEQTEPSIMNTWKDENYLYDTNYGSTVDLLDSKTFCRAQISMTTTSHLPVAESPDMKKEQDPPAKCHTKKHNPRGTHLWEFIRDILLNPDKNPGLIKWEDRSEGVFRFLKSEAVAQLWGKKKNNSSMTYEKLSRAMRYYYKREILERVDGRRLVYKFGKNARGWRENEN
# Summary of the method: as §1
# SPI1 = SPI1 (Homo sapiens, UniProt P17947 1-270); conditions: protein: recombinant; tags: N-terminal GST; dsDNA, one strand shown
# Summary of the method: as §1
# SPIB = SPIB (Homo sapiens, UniProt Q01892 1-262); conditions: protein: recombinant; tags: N-terminal GST; dsDNA, one strand shown
# SPIB, sequence (Q01892 whole entry): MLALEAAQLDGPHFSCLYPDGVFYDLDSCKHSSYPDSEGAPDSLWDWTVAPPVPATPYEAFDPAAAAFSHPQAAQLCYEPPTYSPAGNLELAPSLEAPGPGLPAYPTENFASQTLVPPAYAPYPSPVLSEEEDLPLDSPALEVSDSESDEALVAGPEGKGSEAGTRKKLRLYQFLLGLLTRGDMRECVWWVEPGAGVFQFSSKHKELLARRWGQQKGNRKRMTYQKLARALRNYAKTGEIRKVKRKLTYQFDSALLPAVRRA
# Summary of the method: as §1
# ELK3 = target: T6, ELK3 (Homo sapiens, UniProt P41970 1-407); conditions: protein: recombinant; tags: N-terminal GST; dsDNA, one strand shown
# T6 sequence: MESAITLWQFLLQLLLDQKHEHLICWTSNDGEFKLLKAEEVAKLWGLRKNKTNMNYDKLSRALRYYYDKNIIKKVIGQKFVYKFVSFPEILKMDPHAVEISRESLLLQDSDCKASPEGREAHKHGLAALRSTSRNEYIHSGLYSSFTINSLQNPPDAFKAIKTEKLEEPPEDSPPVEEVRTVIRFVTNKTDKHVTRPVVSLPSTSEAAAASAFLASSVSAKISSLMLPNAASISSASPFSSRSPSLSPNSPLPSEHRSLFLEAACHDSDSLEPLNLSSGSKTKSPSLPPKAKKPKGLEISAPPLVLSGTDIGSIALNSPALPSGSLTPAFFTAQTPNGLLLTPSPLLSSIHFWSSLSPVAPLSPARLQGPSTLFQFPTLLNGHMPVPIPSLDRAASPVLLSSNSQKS
# Summary of the method: as §1
# FEV = target: T7, FEV (Homo sapiens, UniProt Q99581 1-238); conditions: protein: recombinant; tags: N-terminal GST; dsDNA, one strand shown
# T7 sequence: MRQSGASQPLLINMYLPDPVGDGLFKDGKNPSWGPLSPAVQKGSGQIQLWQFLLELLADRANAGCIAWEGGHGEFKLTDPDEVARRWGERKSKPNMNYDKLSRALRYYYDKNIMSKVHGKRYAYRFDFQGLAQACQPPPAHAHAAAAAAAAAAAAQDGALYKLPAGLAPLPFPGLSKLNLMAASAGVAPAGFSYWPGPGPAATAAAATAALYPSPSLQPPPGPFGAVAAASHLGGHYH
# Summary of the method: as §1
# ETV5 = ETV5 (Homo sapiens, UniProt P41161 1-510); conditions: protein: recombinant; tags: N-terminal GST; dsDNA, one strand shown
# ETV5, sequence (P41161 whole entry): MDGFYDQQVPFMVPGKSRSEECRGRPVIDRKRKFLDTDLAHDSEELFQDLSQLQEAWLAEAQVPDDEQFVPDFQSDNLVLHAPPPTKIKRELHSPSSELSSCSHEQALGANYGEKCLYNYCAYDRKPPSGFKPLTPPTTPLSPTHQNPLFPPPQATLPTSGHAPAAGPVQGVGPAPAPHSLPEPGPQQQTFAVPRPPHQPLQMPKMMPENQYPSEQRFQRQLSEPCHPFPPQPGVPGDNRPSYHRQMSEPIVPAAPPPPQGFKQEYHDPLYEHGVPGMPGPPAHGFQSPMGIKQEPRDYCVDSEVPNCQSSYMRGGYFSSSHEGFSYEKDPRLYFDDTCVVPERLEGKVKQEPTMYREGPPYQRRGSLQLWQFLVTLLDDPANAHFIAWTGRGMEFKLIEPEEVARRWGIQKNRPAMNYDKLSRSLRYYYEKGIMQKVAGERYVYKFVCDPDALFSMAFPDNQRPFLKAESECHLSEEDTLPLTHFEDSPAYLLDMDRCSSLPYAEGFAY
# Summary of the method: as §1
# HSF1 = HSF1 (Homo sapiens, UniProt Q00613 1-529); conditions: protein: recombinant; tags: N-terminal GST; chain copies: 3; dsDNA, one strand shown
# HSF1, sequence (Q00613 whole entry): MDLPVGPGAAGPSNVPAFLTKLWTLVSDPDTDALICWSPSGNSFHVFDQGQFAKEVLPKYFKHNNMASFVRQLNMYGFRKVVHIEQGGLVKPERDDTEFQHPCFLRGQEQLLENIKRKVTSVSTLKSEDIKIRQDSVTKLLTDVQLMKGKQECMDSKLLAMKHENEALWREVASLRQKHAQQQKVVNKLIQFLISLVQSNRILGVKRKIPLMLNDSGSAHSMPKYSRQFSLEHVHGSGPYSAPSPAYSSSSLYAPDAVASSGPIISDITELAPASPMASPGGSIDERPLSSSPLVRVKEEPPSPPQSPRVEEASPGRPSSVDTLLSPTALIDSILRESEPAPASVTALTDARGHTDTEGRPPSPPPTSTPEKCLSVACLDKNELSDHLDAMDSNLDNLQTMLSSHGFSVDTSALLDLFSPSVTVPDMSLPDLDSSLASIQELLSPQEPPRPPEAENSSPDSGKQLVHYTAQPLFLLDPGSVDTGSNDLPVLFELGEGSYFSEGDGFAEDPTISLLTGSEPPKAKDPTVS
# Summary of the method: as §1
# SPIC = target: T8, SPIC (Homo sapiens, UniProt Q8N5J4 1-248); conditions: protein: recombinant; tags: N-terminal GST; dsDNA, one strand shown
# T8 sequence: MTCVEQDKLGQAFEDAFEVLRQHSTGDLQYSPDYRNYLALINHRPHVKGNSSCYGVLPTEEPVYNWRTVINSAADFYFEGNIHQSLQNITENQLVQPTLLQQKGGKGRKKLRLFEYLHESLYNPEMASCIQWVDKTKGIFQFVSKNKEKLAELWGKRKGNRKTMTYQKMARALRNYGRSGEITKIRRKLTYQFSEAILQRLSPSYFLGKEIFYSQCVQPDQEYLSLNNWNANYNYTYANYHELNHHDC
# Summary of the method: as §1
# ELF4 = ELF4 (Homo sapiens, UniProt Q99607 1-663); conditions: protein: recombinant; tags: N-terminal GST; dsDNA, one strand shown
# ELF4, sequence (Q99607 whole entry): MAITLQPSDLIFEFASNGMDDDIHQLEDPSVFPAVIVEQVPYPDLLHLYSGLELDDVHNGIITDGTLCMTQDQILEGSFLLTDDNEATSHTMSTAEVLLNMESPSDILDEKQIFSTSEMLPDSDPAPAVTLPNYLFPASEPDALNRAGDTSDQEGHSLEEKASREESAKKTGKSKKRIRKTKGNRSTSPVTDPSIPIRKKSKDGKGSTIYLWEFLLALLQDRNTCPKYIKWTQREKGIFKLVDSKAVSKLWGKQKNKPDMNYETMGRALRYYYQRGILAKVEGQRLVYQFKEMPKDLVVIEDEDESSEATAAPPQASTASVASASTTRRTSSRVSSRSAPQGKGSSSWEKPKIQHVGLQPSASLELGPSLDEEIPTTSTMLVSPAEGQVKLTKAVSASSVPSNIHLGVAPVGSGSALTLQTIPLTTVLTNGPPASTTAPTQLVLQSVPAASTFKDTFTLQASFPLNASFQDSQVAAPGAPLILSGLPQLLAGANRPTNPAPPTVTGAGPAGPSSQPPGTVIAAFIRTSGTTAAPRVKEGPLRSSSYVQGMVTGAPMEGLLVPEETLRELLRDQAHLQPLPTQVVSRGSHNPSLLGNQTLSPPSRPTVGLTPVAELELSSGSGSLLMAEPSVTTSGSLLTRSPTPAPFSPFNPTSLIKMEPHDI
# Summary of the method: as §1
# ELK4 = target: T9, ELK4 (Homo sapiens, UniProt P28324-2 1-405); conditions: protein: recombinant; tags: N-terminal GST; dsDNA, one strand shown
# T9 sequence: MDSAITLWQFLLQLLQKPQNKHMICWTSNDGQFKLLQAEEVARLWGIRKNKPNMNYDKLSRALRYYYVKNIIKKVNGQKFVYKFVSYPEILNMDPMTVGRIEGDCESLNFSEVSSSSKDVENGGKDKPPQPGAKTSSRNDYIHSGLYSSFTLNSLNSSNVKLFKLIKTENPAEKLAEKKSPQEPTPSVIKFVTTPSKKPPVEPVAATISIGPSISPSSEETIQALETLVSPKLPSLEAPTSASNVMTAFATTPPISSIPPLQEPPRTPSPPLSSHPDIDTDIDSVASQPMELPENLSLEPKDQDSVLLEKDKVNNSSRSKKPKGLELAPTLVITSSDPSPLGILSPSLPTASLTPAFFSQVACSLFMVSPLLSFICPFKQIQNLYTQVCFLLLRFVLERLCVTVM
# Summary of the method: as §1
# ETV2 = target: T10, ETV2 (Homo sapiens, UniProt O00321 1-342); conditions: protein: recombinant; tags: N-terminal GST; dsDNA, one strand shown
# T10 sequence: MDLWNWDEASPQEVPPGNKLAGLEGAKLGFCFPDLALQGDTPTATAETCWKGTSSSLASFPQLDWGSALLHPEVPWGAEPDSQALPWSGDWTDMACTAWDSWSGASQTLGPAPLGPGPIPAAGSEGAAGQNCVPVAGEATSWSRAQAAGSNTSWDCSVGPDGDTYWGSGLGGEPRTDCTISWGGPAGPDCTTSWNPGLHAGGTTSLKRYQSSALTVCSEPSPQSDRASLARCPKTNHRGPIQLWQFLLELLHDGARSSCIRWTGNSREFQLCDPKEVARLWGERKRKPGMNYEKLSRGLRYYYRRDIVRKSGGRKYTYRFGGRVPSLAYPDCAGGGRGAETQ
# Summary of the method: as §1
# ELF3 = target: T11, ELF3 (Homo sapiens, UniProt P78545 1-371); conditions: protein: recombinant; tags: N-terminal GST; dsDNA, one strand shown
# T11 sequence: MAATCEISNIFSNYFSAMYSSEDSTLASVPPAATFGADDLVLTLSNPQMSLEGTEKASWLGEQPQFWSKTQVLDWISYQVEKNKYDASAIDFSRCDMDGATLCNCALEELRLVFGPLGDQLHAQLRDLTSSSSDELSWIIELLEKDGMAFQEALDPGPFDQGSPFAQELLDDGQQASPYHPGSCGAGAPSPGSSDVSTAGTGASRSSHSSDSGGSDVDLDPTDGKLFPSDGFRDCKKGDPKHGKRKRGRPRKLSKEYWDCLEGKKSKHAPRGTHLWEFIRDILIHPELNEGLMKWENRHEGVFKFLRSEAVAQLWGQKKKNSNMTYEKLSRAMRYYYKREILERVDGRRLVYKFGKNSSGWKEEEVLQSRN
# Summary of the method: as §1
# CRX = CRX (Homo sapiens, UniProt O43186 1-299); conditions: protein: recombinant; tags: N-terminal GST; dsDNA, one strand shown
# CRX, sequence (O43186 whole entry): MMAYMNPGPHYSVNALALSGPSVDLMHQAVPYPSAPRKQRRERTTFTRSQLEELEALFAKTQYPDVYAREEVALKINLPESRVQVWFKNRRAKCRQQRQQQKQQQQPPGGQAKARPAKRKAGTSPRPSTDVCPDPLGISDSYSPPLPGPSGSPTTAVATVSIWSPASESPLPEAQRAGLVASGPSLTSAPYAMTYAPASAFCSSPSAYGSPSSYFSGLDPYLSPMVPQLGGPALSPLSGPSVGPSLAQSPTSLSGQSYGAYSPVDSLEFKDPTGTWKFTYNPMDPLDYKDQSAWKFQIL
# Summary of the method: as §1
# ETV1 = ETV1 (Homo sapiens, UniProt P50549 1-477); conditions: protein: recombinant; tags: N-terminal GST; dsDNA, one strand shown
# ETV1, sequence (P50549 whole entry): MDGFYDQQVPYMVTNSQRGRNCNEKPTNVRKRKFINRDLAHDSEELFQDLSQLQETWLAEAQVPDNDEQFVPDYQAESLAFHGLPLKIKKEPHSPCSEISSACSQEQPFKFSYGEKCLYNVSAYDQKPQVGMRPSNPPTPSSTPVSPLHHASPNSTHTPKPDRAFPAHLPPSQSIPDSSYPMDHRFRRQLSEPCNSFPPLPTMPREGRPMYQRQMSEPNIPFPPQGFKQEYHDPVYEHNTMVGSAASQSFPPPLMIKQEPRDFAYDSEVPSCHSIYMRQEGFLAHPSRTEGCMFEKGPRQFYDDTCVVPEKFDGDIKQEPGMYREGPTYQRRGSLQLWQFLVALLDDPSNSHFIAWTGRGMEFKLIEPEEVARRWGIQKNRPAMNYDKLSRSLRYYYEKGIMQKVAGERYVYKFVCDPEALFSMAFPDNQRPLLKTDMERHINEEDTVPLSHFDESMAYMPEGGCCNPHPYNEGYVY
# Summary of the method: as §1
sequence,measurement,setting,value
TAAAAA,binding signal,FLI1,"1.27 fold enrichment (6-mer frequency, TF over GST control)"
same,binding signal,ELK1,"1.13 fold enrichment (6-mer frequency, TF over GST control)"
same,binding signal,GABPA,"1.36 fold enrichment (6-mer frequency, TF over GST control)"
same,binding signal,ERG,"1.26 fold enrichment (6-mer frequency, TF over GST control)"
same,binding signal,ELF1,"1.26 fold enrichment (6-mer frequency, TF over GST control)"
same,binding signal,EHF,"1.29 fold enrichment (6-mer frequency, TF over GST control)"
same,binding signal,SPI1,"1.53 fold enrichment (6-mer frequency, TF over GST control)"
same,binding signal,SPIB,"1.35 fold enrichment (6-mer frequency, TF over GST control)"
same,binding signal,ELK3,"1.32 fold enrichment (6-mer frequency, TF over GST control)"
same,binding signal,FEV,"1.29 fold enrichment (6-mer frequency, TF over GST control)"
same,binding signal,ETV5,"1.3 fold enrichment (6-mer frequency, TF over GST control)"
same,binding signal,HSF1,"1.56 fold enrichment (6-mer frequency, TF over GST control)"
same,binding signal,SPIC,"1.34 fold enrichment (6-mer frequency, TF over GST control)"
same,binding signal,ELF4,"1.45 fold enrichment (6-mer frequency, TF over GST control)"
same,binding signal,ELK4,"1.34 fold enrichment (6-mer frequency, TF over GST control)"
same,binding signal,ETV2,"1.4 fold enrichment (6-mer frequency, TF over GST control)"
same,binding signal,ELF3,"1.33 fold enrichment (6-mer frequency, TF over GST control)"
same,binding signal,CRX,"1.82 fold enrichment (6-mer frequency, TF over GST control)"
same,binding signal,ETV1,"1.26 fold enrichment (6-mer frequency, TF over GST control)"
